From ChEMBL document CHEMBL1201862, “PubChem BioAssay data set” (2004)
Hit rate of the full screen: of about 400,000 compounds, about 2,100 (0.53%) were called active. Another 14% or so got no clear call; they are omitted. The rule behind the calls is not given here. The full list was thinned out, with actives kept by preference.

These compounds were tested against Ataxin-2 (Homo sapiens) (UniProt Q99700) (assay: qHTS for Inhibitors of ATXN expression.).
Type: functional

Chain of Ataxin-2 (Homo sapiens) (Q99700 whole entry): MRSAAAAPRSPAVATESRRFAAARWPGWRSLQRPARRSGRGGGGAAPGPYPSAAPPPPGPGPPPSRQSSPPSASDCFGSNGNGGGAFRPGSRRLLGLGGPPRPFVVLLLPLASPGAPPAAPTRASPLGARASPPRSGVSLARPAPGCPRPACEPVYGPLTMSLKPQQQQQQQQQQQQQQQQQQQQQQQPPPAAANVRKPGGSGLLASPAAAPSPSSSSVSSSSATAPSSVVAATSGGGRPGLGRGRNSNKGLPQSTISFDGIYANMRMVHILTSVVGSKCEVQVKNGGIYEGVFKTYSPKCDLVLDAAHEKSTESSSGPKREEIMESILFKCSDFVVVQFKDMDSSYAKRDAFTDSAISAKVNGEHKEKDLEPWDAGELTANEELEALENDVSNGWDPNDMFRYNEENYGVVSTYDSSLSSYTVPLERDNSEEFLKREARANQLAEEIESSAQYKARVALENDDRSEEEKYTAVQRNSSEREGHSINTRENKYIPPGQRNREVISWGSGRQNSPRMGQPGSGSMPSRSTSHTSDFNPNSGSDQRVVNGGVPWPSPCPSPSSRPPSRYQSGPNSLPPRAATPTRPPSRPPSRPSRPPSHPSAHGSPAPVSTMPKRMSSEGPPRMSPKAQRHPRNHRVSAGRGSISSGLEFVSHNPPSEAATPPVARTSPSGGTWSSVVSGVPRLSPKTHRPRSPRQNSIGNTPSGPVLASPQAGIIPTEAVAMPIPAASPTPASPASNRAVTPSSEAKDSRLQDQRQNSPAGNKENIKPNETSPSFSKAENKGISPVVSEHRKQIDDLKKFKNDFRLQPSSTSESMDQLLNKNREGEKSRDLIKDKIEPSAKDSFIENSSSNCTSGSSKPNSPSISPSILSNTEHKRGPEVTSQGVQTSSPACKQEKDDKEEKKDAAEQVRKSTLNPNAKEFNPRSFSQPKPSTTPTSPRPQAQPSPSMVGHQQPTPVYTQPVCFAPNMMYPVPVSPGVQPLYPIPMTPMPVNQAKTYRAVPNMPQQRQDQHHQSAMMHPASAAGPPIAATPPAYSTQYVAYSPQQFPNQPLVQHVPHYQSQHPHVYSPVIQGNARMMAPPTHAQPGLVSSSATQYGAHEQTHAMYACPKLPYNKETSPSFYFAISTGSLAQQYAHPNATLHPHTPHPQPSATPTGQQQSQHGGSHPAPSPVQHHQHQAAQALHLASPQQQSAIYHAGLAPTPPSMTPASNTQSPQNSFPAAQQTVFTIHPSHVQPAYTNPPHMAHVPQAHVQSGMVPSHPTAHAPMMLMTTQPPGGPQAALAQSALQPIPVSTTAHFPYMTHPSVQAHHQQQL

Structure (SMILES) | Potency
CCn1c(NCc2ccc(OC)cc2)nc2ccccc21 | inactive
Cc1c2c(n3c(nc4ccccc43)c1C#N)N(CCCN(C)C)CC2 | inactive
CCc1ccc(C2=C(C)C(N3CCC(C(=O)Nc4ccc(F)cc4)CC3)=NS2(=O)=O)cc1 | 39.8 µM (active)
CC(C)c1cc(N2CCOCC2)n2ncc(-c3ccccc3)c2n1 | inactive
Cc1[nH]n(-c2ccccc2)c(=O)c1N=Nc1nccs1 | 39.8 µM (active)
O=C1C=C(c2c(O)ccc3ccccc23)c2ccccc2C1=O | 35.5 µM (active)
Cc1ccc(C)c(N2CCN(C(=O)c3ccc(Cn4c(=S)[nH]c5ccc(N6CCOCC6)cc5c4=O)cc3)CC2)c1 | inactive
CCOC(=O)c1cc2c(=O)n3ccccc3nc2n(C)/c1=N\C(=O)c1c(-c2c(F)cccc2Cl)noc1C | inactive
CCOC(=O)c1c(-c2ccccc2)nnn1-c1nc(OCC)nc(N2CCCCC2)n1 | 39.8 µM (active)
C=Cc1ncc(OC)c2c1[nH]c1ccccc12 | 11.9 µM (active)
CCCNC(=O)/C=C/C(=O)O | inactive
O=C1NC(=S)S/C1=C/c1ccc(N2CCOCC2)o1 | 10 µM (active)
O=S(=O)(Nc1nc2n(n1)C(c1ccc(F)cc1)C=C(c1ccccc1)N2)c1ccccc1 (stereo unspecified) | inactive
O=C(CCCCCn1c(=S)[nH]c2ccc(N3CCOCC3)cc2c1=O)NC1CCN(Cc2ccccc2)CC1 | inactive
COc1ccc(C(=O)c2sc3nc(C)cc(-c4cccs4)c3c2N)cc1OC | inactive
Cc1ccc(Cn2c(C(=O)O)c(CNCc3ccc(OC(C)C)cc3)c3ccc(C)cc32)cc1 | 35.5 µM (active)
CCCc1cc(NCc2ccccn2)n2c(nc3ccccc32)c1C#N | inactive
COc1ccc(-c2nnc(-c3ccc(F)cc3)o2)cc1 | inactive
COc1cc2c(cc1OC)CN(C1CCC(C(C)(C)C)CC1)CC2 (stereo unspecified) | inactive
COc1cccc(NC(=O)N2CCCC2C(=O)Nc2cc(C)ccc2OC)c1 (stereo unspecified) | inactive
CN(C)Cc1csc(NC(=O)Nc2ccccc2Oc2ccccc2)n1 | 25.1 µM (active)
CCOC(=O)Cn1nc(C)c(NC(=O)COc2ccc([N+](=O)[O-])c(C)c2)c1C | inactive
CCC1S/C(=N/N=C/c2ccco2)N(Cc2ccccc2)C1=O (stereo unspecified) | inactive

Structure (SMILES) | Potency
CCCCCOc1ccc(CSC2=NCCN2)cc1[N+](=O)[O-] | 35.5 µM (active)
Cc1ccc2[nH]c(SCC(=O)c3ccc(O)cc3O)nc2c1 | inactive
CC(=O)Nc1ccc(/C(C)=N/Nc2nc(N3CCOCC3)nc(N3CCOCC3)n2)cc1 | inactive
Oc1ccc(-c2onc3ccc(Cl)cc23)cc1 | inactive
Cc1ccc(-c2cc(C(=O)OCC(=O)N(C)C3CCS(=O)(=O)C3)c3ccccc3n2)o1 (stereo unspecified) | inactive
O=[N+]([O-])c1ccc(S(=O)(=O)c2ccccc2)nc1 | 5.62 µM (active)
O=C(CN1CCN(Cc2ccccc2)CC1)Nc1ccc2c(c1)CCC2 | inactive
O=C(OCC(=O)N(c1ccccc1)C1CCCCC1)c1ccc(CO)cc1 | inactive
O=C(N/N=C1/C(=O)c2cccc3cccc1c23)c1ccc(Cl)cc1 | 35.5 µM (active)
Cc1ccc(-n2nc(C)c(NC(=O)CCl)c2C)cc1C | 35.5 µM (active)
Cc1c(CC(=O)N2CCN(C(=O)C3COc4ccccc4O3)CC2)c(=O)oc2cc(O)cc(O)c12 (stereo unspecified) | inactive
O=C(Nc1ccc(Cl)cc1)Nc1cccc2nsnc12 | inactive
Cc1cccc(N=C(S)N2CCC(C(N)=O)(N3CCCCC3)CC2)c1C | inactive
COCCNC(=O)/C(C#N)=C1\N=C(NC(=O)c2ccco2)c2ccccc21 | inactive
CCOc1ccc2nc(NCCCNS(=O)(=O)c3ccccc3)c(C#N)cc2c1 | inactive
COc1cccc(-c2cc(C(F)(F)F)c(C#N)c(O)n2)c1 | inactive
Cc1ccc(-c2ocnc2C(=O)Nc2nc(C)cs2)cc1 | inactive
Cc1cc(O)c(C(=O)/C=C/c2ccc(Cl)cc2)c(=O)o1 | inactive
COc1ccc(CNCC(=O)Nc2sccc2C#N)cc1 | inactive
CCOC(=O)C(=Cc1ccc(-n2ccnc2)cc1)C(=O)OCC | 25.1 µM (active)
Cc1ccc(C)c(CSc2cn(CCNC(=O)c3cccs3)c3ccccc23)c1 | 31.6 µM (active)
Cc1ccc(-n2c(Cl)c(Cl)nc(Cl)c2=O)cc1 | 4.74 µM (active)
CC(=O)Nc1ccc(S(=O)(=O)NCCc2cn3nc(C)c(C)nc3n2)cc1 | inactive

Structure (SMILES) | Potency
COc1ccc(C(=O)N[C@H](C(=O)NCCc2ccc3c(c2)OCCO3)C(C)C)cc1 | inactive
CC(=O)Nc1ccc(S(=O)(=O)N2CCN(C(=O)C3COc4ccccc4O3)CC2)cc1 (stereo unspecified) | inactive
NC(=O)C[n+]1cccc(C(=O)Nc2ccccc2)c1 | inactive
CN(/N=C/c1ccc(Br)o1)C1=NS(=O)(=O)c2ccccc21 | inactive
Cc1ccc(S(=O)(=O)N[C@@H](Cc2ccccc2)C(=O)N2CCC[C@@H]2C(=O)O)cc1 | inactive
COc1ccc(C2CC(c3ccc(OC)cc3OC(C)=O)=NN2C(=O)c2ccccc2)cc1 (stereo unspecified) | inactive
CCCOc1ccccc1NC(=O)/C=C/C(N)=O | 35.5 µM (active)
COC(=O)C1=C(C)N(Cc2ccccc2)C(NCC(C)C)=N[C@H]1c1cccc(F)c1 | 31.6 µM (active)
C/C(=N/NC(=O)c1sc(NS(=O)(=O)c2ccc(C)cc2)nc1C)c1sc(N)nc1C | inactive
CN(C(=O)CSc1nnc(-c2cccs2)n1N)c1ccccc1 | inactive
CCN(CC)C(=O)c1cccc(NC(=O)c2cc(C3CC3)nc3c2cnn3C(C)C)c1 | inactive
CCn1nc(C(=O)Nc2nc(-c3ccccn3)cs2)c2ccccc2c1=O | 31.6 µM (active)
O=C(CN1C(=O)/C(=C/c2ccccc2F)Oc2ccccc21)N1CCN(c2ccccn2)CC1 | inactive
CCC1CN(C(=O)NCc2ccc(F)cc2)c2ccccc2O1 (stereo unspecified) | inactive
CCc1ccccc1-n1c(C)nc2cc(C(=O)NCCc3ccc(Cl)cc3)ccc21 | 44.7 µM (active)
O=C(NCc1ccccc1Cl)C1CCCO1 (stereo unspecified) | inactive
Cc1cc(/C=C2\Cc3ccccc3C2=O)c(C)n1-c1ccccc1 | inactive
Oc1c(N=NC(S)=Nc2ccccc2F)c2ccccc2n1Cc1ccc(Cl)cc1 | inactive
CCc1ccccc1N1C(=O)[C@@H]2Cc3ccccc3CN2C1=O | inactive
Cn1cnnc1SCC(=O)Nc1cccc(S(=O)(=O)N2CCOCC2)c1 | inactive
CCc1ccc(CN2CCN(c3ncccn3)CC2)cc1 | inactive
Nc1c(Cl)cc(-c2nc3cc(C(=O)NCCO)ccc3c(O)c2O)cc1Cl | inactive
Cc1ccc(OCCCN2CCC(C(O)(c3ccccc3)c3ccccc3)CC2)cc1 | 35.5 µM (active)

Structure (SMILES) | Potency
CCn1c([N+](=O)[O-])nc2c1c(=O)[nH]c(=O)n2C | 22.4 µM (active)
O=C(NCc1ccccc1)c1cc2ccc(O)cc2oc1=O | inactive
CCOCCCn1/c(=N/C(=O)c2cccnc2)c(C(=O)OCC)cc2c(=O)n3ccccc3nc21 | inactive
CCOC(=O)c1cc2c(=O)n3ccccc3nc2n(CC(C)C)/c1=N\C(=O)C(C)Oc1ccccc1 (stereo unspecified) | inactive
CCCCCCN1C[C@@H](n2cc(-c3ccc(F)cc3)nn2)[C@H](O)C[C@@H]1c1ccc(OC)cc1 | 35.5 µM (active)
NS(=O)(=O)c1ccc(CNC(=O)CNC(=O)Cc2ccccc2)cc1 | inactive
O=C1c2cccc3c([N+](=O)[O-])ccc(c23)C(=O)N1c1ccccn1 | inactive
CCCS(=O)(=O)c1c(S(=O)(=O)CCC)c2cc(-c3ccncc3)ccn2c1C(=O)OC | inactive
COc1ccc(-c2cc(=O)oc3c(O)c(O)ccc23)cc1 | inactive
CCOC(=O)c1c(NC(C)=O)sc2c(OCC(O)CNC(C)(C)C)c(Br)ccc12 (stereo unspecified) | 39.8 µM (active)
COc1ccc(OC)c(Nc2nc(-c3ccccc3O)nc3ccccc23)c1 | inactive
COc1ccc(CSc2ncnc3sccc23)cc1F | inactive
Cc1ccc2nc(Cl)nc(-c3ccccc3)c2c1 | inactive
C=CCN(C(=O)CSc1nc2ccsc2c(=O)n1Cc1ccccn1)c1ccccc1 | inactive
CN1CCN(/N=C/c2ccc(N(c3ccccc3)c3ccccc3)cc2)CC1 | 31.6 µM (active)
Cc1c(O)ccc2c(CN3CCN(CCO)CC3)cc(=O)oc12 | inactive
O=C(Nc1ccccc1C(=O)Nc1ccccc1C(=O)O)c1ccccc1 | inactive
CSc1ccc(/C=C2\CCn3c2nc2cc(C(=O)O)ccc2c3=O)cc1 | inactive
CCOc1ccccc1NC(=O)CN1C(=O)COc2ccccc21 | inactive
COc1ccc(NC(=O)C2=CN3CCS(=O)(=O)N=C3C=C2)c(OC)c1 | inactive
COc1ccc(/C=N/N(C)C2=NS(=O)(=O)c3ccccc32)cc1 | inactive
CCOC(=O)c1c(CC(C)C)csc1N | inactive
Cc1ccc(S(=O)(=O)Nc2ccc3c(c2)CC(=O)N([C@H](C)CO)C[C@H](C)[C@H](CN(C)Cc2ccc4c(c2)OCO4)O3)cc1 | 35.5 µM (active)

Structure (SMILES) | Potency
Cc1nc2scc(-c3ccccc3)c2c(=O)n1N=C1C=CC(=O)C=C1 | inactive
Cc1ccc(C2C=C(c3ccc4c(c3)OCO4)Nc3ncnn32)cc1 (stereo unspecified) | inactive
CC12CCC(=O)N1C(C(=O)N1CCN(S(=O)(=O)c3ccc(Br)cc3Cl)CC1)CS2 (stereo unspecified) | inactive
CCOC(=O)c1ccc(N2CCOCC2)c(NC(=O)c2ccc3c(c2)OCO3)c1 | inactive
COc1cc(/C=C2\CCc3c2nc2ccccc2c3C(=O)O)cc(OC)c1OC | inactive
COc1cc(OC)nc(C(NC(=O)C2CCN(Cc3c[nH]c4ccccc34)CC2)c2ccc(Cl)cc2)n1 (stereo unspecified) | 35.5 µM (active)
Cc1cccn2c(=O)c3cc(C(=O)NCc4ccccc4)c(=N)n(CCCN4CCOCC4)c3nc12 | inactive
CCCS(=O)(=O)c1nc(S(=O)(=O)c2ccc(C)cc2)c(N2CCN(CCO)CC2)s1 | inactive
CC1CCN(c2nnc(-c3ccccc3)c3ccccc23)CC1 | inactive
CCOc1ccc(-n2cc(C(=O)c3cc(Cl)ccc3O)cc(C#N)c2=O)cc1 | inactive
NC(=O)c1ccc(NC(=O)COC(=O)c2c3c(nc4ccccc24)/C(=C\c2ccc4c(c2)OCO4)CCC3)cc1 | inactive
Cc1ccc(-c2nc3ccccn3c2Nc2ccc3c(c2)OCO3)cc1 | 35.5 µM (active)
CCN(Cc1ccncc1)C(=S)Nc1ccccc1C | inactive
Cn1c(=O)c2c(nc(Sc3ncnn3CC(=O)N3CCOCC3)n2C)n(C)c1=O | inactive
COc1ccc(C(=O)c2sc(Nc3ccccc3)nc2N)cc1OC | inactive
COc1ccccc1NC(=O)C1=C(C)Nc2nc(SCc3ccccc3)nn2C1c1cccc(O)c1 (stereo unspecified) | 31.6 µM (active)
Cc1cccc(NC(=O)c2cc(-c3cc(Cl)ccc3O)[nH]n2)c1 | inactive
COc1ccc(-c2n[nH]c(S)n2)cc1OC | inactive
O=C(Cc1ccccc1C(=O)O)Nc1cccc2ccccc12 | inactive
